Assay results from ChEMBL document CHEMBL3433997, “St. Jude Leishmania screening dataset” (2016).
Several values for one entry are separate records, joined by “and”; a condition that tells them apart may be missing. Equal entries are not always repeated.

Legend:
Type in all cases: functional
[1] = target: Solute carrier family 2, facilitated glucose transporter member 1 (Homo sapiens) (UniProt P11166); test: ST_JUDE_LEISH: Cytotoxicity at 2uM final concentration against transgenic Leishmania Mexicana promastigotes LmGLUT1 that are glucose transport deficient and complemented with the human glucose transporter GLUT1. Activity is measured by DNA content using SYBR green in vitro
[2] = target: Hexose transporter 1 (Plasmodium falciparum) (UniProt O97467); test: ST_JUDE_LEISH: Cytotoxicity at 2uM final concentration against transgenic Leishmania Mexicana promastigotes LmPfHT that are glucose transport deficient and complemented with the Plasmodium falciparum hexose transporter. Activity is measured by DNA content using SYBR green in vitro
[3] = target: Glucose transporter (Leishmania mexicana) (UniProt O61059); test: ST_JUDE_LEISH: Cytotoxicity at 2uM final concentration against transgenic Leishmania Mexicana promastigotes LmGT2 that are glucose transport deficient and complemented with the L. Mexicana glucose transporter 2. Activity is measured by DNA content using SYBR green in vitro

Solute carrier family 2, facilitated glucose transporter member 1 (Homo sapiens), sequence (P11166 whole entry): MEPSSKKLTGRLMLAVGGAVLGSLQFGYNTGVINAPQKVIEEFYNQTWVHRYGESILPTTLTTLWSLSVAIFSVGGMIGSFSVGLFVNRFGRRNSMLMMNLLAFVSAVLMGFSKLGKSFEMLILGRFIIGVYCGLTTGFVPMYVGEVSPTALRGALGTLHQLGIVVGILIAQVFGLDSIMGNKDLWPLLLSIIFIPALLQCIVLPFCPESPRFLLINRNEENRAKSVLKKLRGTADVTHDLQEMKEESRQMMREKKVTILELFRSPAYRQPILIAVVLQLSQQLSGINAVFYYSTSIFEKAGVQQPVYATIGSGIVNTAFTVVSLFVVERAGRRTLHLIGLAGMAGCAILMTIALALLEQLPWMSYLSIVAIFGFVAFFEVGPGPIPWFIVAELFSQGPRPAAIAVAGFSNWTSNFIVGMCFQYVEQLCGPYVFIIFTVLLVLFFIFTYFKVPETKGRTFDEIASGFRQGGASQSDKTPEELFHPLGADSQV

| Compound | inhibition [1] | inhibition [2] | inhibition [3] |
| --- | --- | --- | --- |
| CN1CCN(c2nc(NCCc3ccc(O)cc3)nc(NCc3ccccc3-c3ccc(C(F)(F)F)cc3)n2)CC1 | 1.59% | 2.22% | 3.13% |
| COc1ccccc1CNc1nc(Nc2ccccc2C)nc2ccccc12 | 38.4% | 54.5% | 14.4% |
| CCc1nnc2sc(-c3cccc(NC(=O)c4ccc(C)c([N+](=O)[O-])c4)c3)nn12 | 7.69% | 3.97% | 2.48% |
| COc1cc(C(F)(F)F)nc2c(CNCCCNc3cc(=O)c4ccccc4[nH]3)scc12 | 0.84% | 0.13% | 0.55% |
| CCOc1ccc(CCC(=O)O)cc1OCC | 2.83% | 3.36% | 2.88% |
| CC(=O)c1ccc(N2CCN(CCC3(c4ccc(Cl)c(Cl)c4)COCN(C(=O)c4ccccc4)C3)CC2)cc1 (stereo not given) | 4.7% | 1.18% | -0.21% |
| O=C(Cc1ccc([N+](=O)[O-])cc1)N1CCc2cc3nccc(N4CCN5CCC[C@@H]5C4)c3cc21 | 1.21% | 0.39% | 2.97% |
| CCOCc1cnc(C)nc1NCC(=O)c1c(C)[nH]c2cc(C)ccc12 | -0.21% | -0.79% | -0.44% |
| Cc1cccc2nc(-c3ccc(-c4cccc(NC(=O)NCc5ccc(F)cc5)c4)cc3)[nH]c12 | 3.38% | 4.77% | 3.65% |
| Cc1ccc2[nH]c(C)cc(=NN=Cc3cccc(Cl)c3)c2c1 | 2.87% | 0.92% | 2.31% |
| Cc1nn(CCOC(=O)NC(NCC2COc3ccccc3O2)C(Cl)(Cl)Cl)cc1[N+](=O)[O-] (stereo not given) | 0.33% | -0.07% | -1.73% |
| c1ccc2[nH]c(-c3ccc(-c4ccc(CNCC5CCCO5)cc4)s3)nc2c1 (stereo not given) | 5.5% | 4.61% | 5.42% |
| CC(C)c1ccc(NC(=O)c2ccc(C(=O)NC3CCN(Cc4ccccc4)CC3)cc2)cc1 | 1.09% | 2.91% | -1.3% |
| CC(C)c1ccc(C=CC(=O)N2CCC(CCN3CCC(c4c[nH]c5ccccc45)CC3)CC2)cc1 | -1.34% | -1.09% | -0.06% |
| CC(=O)N(C)c1ccc(C(=O)Nc2cccc(-c3cccc(-c4nc5cccc(C)c5[nH]4)c3)c2)cc1 | 3.67% | 3.97% | 0.08% |
| O[C@@H](c1cc(C(F)(F)F)nc2c(C(F)(F)F)cccc12)[C@H]1CCCCN1 | 13.6% and 1.21% | 8.31% and 0.88% | 7.19% and 1.05% |
| N#Cc1ccc(N2CCN(C(=O)c3cccc(-c4noc(C(F)(F)F)n4)c3)CC2)nc1 | 0.27% | 0.91% | -0.23% |
| Cc1cccc(CNc2nc(C)cc(N[C@@H](Cc3ccccc3)C(=O)NCCc3ccccc3)n2)c1 | 3.88% | 3.72% | 0.77% |

| Compound | inhibition [1] | inhibition [2] | inhibition [3] |
| --- | --- | --- | --- |
| CCNc1cc(CC)nc(Nc2ccc(C)cc2)n1 | 33.4% | 28.9% | 17.9% |
| CC(C)(CNCc1ccc(C(F)(F)F)cc1)c1nc(-c2ccc(Cl)c(O)c2)c(-c2ccncc2)[nH]1 | 0.52% | -0.09% | 0.02% |
| CCc1sc(N2CCC(C)CC2)nc1C(=O)Nc1ccc(F)cc1C(F)(F)F | 2.29% | 3.34% | 0.26% |
| COc1cc2nc(N3CCN(c4cc(C)ccc4C)CC3)nc(N)c2cc1OC | 1.13% | 0.08% | 0.51% |
| COCCn1c(SC(C)C(=O)Nc2cc(C(F)(F)F)ccc2Cl)nc2ccccc2c1=O (stereo not given) | 0.17% | -0.22% | -0.21% |
| O=C(c1cccc(-c2noc(C(F)(F)F)n2)c1)N1CCN(c2ccncc2)CC1 | 11.1% | 10.9% | 10.8% |
| C=C[C@H]1CN(CCCCCCC)CC[C@H]1CCNc1ccnc2ccc(OC)cc12 | -2.18% | 3.68% | -1.48% |
| CCN(CCCN1CCCCC1)c1cc(C)nc(Nc2cc(Br)ccc2C)n1 | -1.93% | -0.61% | -0.36% |
| O=S(=O)(c1ccc(Oc2ccccc2)cc1)N(CCC(O)(C(F)(F)F)C(F)(F)F)Cc1cccc(O)c1 | -1.44% | -3.19% | -4.58% |
| Cc1cccc2nc(-c3ccc(-c4ccc(NC(=O)Nc5cccc(C#N)c5)cc4)cc3)[nH]c12 | 9.74% | 6.91% | 7.39% |
| CN(C)CCCOc1cccc(NC(=O)Nc2ccc(Cl)c(Cl)c2)c1 | -1.47% | -0.6% | -1.24% |
| COc1ccc2nccc([C@@H](O)CN3CCC(NC(=O)c4cc5ccccc5[nH]4)CC3)c2c1 | 36% | 55.7% | 38.7% |
| O=C(N[C@@H](CC1CCCCC1)C(=O)NCc1cccc2ccccc12)c1ccc(O)c(-c2ccc(Cl)c(Cl)c2)c1 | 2.54% | 2.25% | 2.22% |
| Cc1ccc(F)cc1-c1cc(N2CCCN(C(=O)c3ccc(Br)o3)CC2)ncn1 | 0.81% | 0.93% | -0.08% |
| CCOc1cc(NCCSCc2nc[nH]c2C)nc2ccccc12 | -1.28% | -0.61% | -3.84% |
| O=S(=O)(Nc1cccc(CCN2CCC(N3CCCCC3)CC2)c1)c1cccc(C(F)(F)F)c1 | 0.17% | 3.24% | 0.82% |
| COc1ccc(CNC2CCN(C)CC2)cc1-c1ccc(S(=O)(=O)NCc2cccnc2)s1 | -1.99% | 0.85% | 5.84% |
